Sampled rows, rich in hits. Any-hit rate of the full collection: about 1.6%.
KCNQ2 pot – potentiators of rat KCNQ2 potassium channel; O88943; CHO-K1 KCNQ2, FluxOR thallium flux fluorescence; active compounds read high; B-score at 10 µM; 310,000 tested, 0.54% active; AID 2239;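 active = fluorescence ratio B-score at least 3 SD of library B-scores, with initial fluorescence B-score within 3 of them, cut at about 5.3 in these data; same plate scores as AID 2156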;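 also: B-score of peak minus minimum over baseline fluorescence ratio after K+ and Tl+ stimulus; positive B-score means potentiation of KCNQ2 with more thallium influx and brighter signal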
Target sequence (O88943 whole entry, looked up): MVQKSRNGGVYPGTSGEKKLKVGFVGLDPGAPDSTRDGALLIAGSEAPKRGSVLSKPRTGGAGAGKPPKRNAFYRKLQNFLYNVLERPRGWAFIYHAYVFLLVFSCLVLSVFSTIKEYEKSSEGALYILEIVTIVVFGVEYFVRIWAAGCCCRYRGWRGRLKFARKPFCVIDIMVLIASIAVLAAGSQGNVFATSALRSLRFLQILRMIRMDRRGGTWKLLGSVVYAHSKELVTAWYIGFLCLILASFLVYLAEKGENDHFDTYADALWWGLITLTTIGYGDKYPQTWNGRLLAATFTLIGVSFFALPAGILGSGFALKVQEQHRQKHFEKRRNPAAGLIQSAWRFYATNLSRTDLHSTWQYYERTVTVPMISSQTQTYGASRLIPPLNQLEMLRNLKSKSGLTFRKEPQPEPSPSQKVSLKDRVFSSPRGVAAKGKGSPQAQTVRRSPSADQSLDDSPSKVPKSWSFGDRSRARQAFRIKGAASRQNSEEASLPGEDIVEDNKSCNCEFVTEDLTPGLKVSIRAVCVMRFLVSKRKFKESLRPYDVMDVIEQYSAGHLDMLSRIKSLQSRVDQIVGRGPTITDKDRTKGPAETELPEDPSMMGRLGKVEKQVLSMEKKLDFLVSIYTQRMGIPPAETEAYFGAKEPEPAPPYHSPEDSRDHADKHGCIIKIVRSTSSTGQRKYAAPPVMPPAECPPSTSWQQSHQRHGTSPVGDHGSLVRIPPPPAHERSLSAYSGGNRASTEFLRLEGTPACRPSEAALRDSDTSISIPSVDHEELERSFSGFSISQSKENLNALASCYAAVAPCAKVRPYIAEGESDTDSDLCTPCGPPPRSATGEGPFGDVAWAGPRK
KCNQ2 inh – blocks the rat KCNQ2 potassium channel; CHO-K1 KCNQ2, FluxOR thallium flux, 20 min; active compounds read low; B-score at 10 µM; O88943; 310,000 tested, 1.1% active;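 active = fluorescence ratio B-score at most minus 3 library SDs, with starting brightness B-score within 2 library SDs, cut at about -5.5 in these data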
Large screens that a line does not name were inactive.

Nc1[nH]n2c(=O)cc(-c3ccccc3)nc2c1N=Nc1ccc(S(N)(=O)=O)cc1	none
c1ccc(C(c2nnnn2Cc2ccco2)N2CCN(c3nc4ccccc4s3)CC2)cc1 (stereo unspecified)	none (no result: KCNQ2 pot)
CC/C(=N\NC(=O)c1ccc(-c2ccccc2)cc1)C12CC3CC(CC(C3)C1)C2	none
O=C(Nc1ccccc1)N1CCc2c([nH]c3ccccc23)C1C(F)(F)F (stereo unspecified)	none (no result: KCNQ2 pot)
CCc1nc(Sc2nnnn2-c2ccccc2)c2c3c(sc2n1)CCCC3	KCNQ2 inh -5.92
O=C(Oc1ccc(C(=S)N2CCOCC2)cc1Br)c1ccccc1F	none (no result: KCNQ2 pot)
CC(C)C1=NN(C(=O)c2cccnc2)C(O)(C(F)(F)F)C1 (stereo unspecified)	none
CC(OC(=O)c1nc(Cl)ccc1Cl)C(=O)Nc1ccccc1F (stereo unspecified)	none (no result: KCNQ2 pot)
O=C(Nc1cc(S(=O)(=O)N2CCOCC2)ccc1N1CCCC1)c1ccc2c(c1)S(=O)(=O)c1ccccc1C2=O	KCNQ2 inh -5.9
CCN(C(=O)COC(=O)/C(C#N)=C/c1ccc(OC)cc1)C1CCS(=O)(=O)C1 (stereo unspecified)	none
CCOC(=O)C1=C(C)N=c2s/c(=C\c3ccc(O)c([N+](=O)[O-])c3)c(=O)n2C1c1ccccc1OC (stereo unspecified)	KCNQ2 inh -7.2
CNCCC(Oc1ccc(C(F)(F)F)cc1)c1ccccc1 (stereo unspecified)	none (no result: KCNQ2 pot)
Cc1ccc(NC(=O)NNC(=O)CN2C(=O)COc3ccccc32)cc1	none
Cc1cc(C)n(CCOC(=O)c2sc3ccccc3c2Cl)n1	KCNQ2 inh -10
O=C(c1ccc(Cl)c(Cl)c1)N1CCC(=O)N(C(COCc2cccc(Cl)c2)Cc2ccccc2)CC1 (stereo unspecified)	KCNQ2 inh -6.19
CCCn1c(/C=C/c2ccccc2)nc2ccccc21	KCNQ2 inh -6.1
O=C(NCCCN1CCOCC1)c1cc(-c2ccc(Br)cc2)nc2ccccc12	KCNQ2 inh -6.8
Cn1cnnc1SCC(=O)Nc1sc2c(c1C(N)=O)CCC2	none (no result: KCNQ2 pot)
Cc1cc2ncn(-c3ncnc4sc5c(c34)CCCC5)c2cc1C	none (no result: KCNQ2 pot)
COc1ccc(-c2csc(N(Cc3ccco3)C(=O)c3cccs3)n2)cc1	KCNQ2 inh -6.02
Cc1nnc(SC(C)C(=O)Nc2ccc(Cl)cn2)n1Cc1ccccc1 (stereo unspecified)	KCNQ2 inh -6.15
Cc1nc2c(c(=O)n1CCC1=CCCCC1)c1nc3ccccc3nc1n2/N=C/c1ccco1	KCNQ2 inh -7.67
COc1ccc(C2=CSC3=C(C(=O)c4cccc(S(=O)(=O)N(C)C)c4)CCN23)cc1	none
CC(C)CN(C(=O)C(C)N1C(=O)c2ccccc2C1=O)c1c(N)n(Cc2ccccc2)c(=O)[nH]c1=O (stereo unspecified)	none
Cc1ccc2c(C)nc(SC(C(=O)c3ccccc3)c3ccccc3)nc2c1 (stereo unspecified)	KCNQ2 inh -6
O=C(O)c1sccc1Oc1ccc(NS(=O)(=O)c2ccccc2)cc1	none
CCOC(=O)c1c(-c2ccccc2Cl)csc1NC(=O)c1cc(S(=O)(=O)N2CCOCC2)ccc1C	none
CC(C)CN1C(=O)c2ccc(C(=O)Nc3ccc(OCC(=O)O)cc3)cc2C1=O	none
CCCCOC(=O)C[N+](C)(C)CCOC1CC2CCC1(C)C2(C)C (stereo unspecified)	none (no result: KCNQ2 pot)
O=C(NN=C1c2ccccc2-c2ccccc21)c1cccc(Br)c1	KCNQ2 pot 17.1
COc1ccc(S(=O)(=O)N/N=C(/C)c2ccncc2)c(OC)c1	none (no result: KCNQ2 pot)
COc1ccc2c(c1)CCc1c(C(=O)NC3CCCCC3)noc1-2	none
CSCC[C@H](NC(=O)c1ccc2c(c1)OCO2)c1nnc2ccccn12	none (no result: KCNQ2 pot)
CCc1cccc(NC(=O)Cn2c(=O)c3cccn3c3ccccc32)c1	none (no result: KCNQ2 pot)
CC1=NN(C(=O)c2ccccc2Br)C(O)(c2ccc(Cl)cc2)C1 (stereo unspecified)	none
CNC(=O)/C(=C\c1cccc(Oc2ccccc2)c1)NC(=O)c1ccccc1	none (no result: KCNQ2 pot)
c1ccc2c(c1)nc(N1CCOCC1)c1nncn12	none (no result: KCNQ2 pot)
Cc1cc(N/N=C/c2ccc(O)cc2)c2cccc(C)c2n1	none
COc1ccc(NC(=O)CNC(=O)C23CC4CC(CC(C4)C2)C3)c(OC)c1	none (no result: KCNQ2 pot)
COc1cccc(-n2c(SCC(=O)Nc3sc4c(c3C(N)=O)CCC4)nc3ccccc3c2=O)c1	KCNQ2 inh -6.1
Cc1nc(SCC(=O)Nc2cccnc2Cl)nc(C)c1C	none
CCOC(=O)C1(Cc2cccc(Cl)c2)CCCN(C(=O)C(C)(C)C)C1 (stereo unspecified)	none (no result: KCNQ2 pot)
CCOC(=O)c1c(NC(=O)C(Sc2ccccc2)c2ccccc2)sc(C(=O)N(C)C)c1C (stereo unspecified)	KCNQ2 inh -5.85
CCOC(=O)C(=O)Nc1nnc(CCc2ccccc2)s1	none
COc1cc(/C=C(/NC(=O)c2ccccc2)C(=O)Nc2ccccc2)c([N+](=O)[O-])cc1OC	KCNQ2 inh -6.64
O=C(Nc1cccnc1)c1cc(-c2ccc(Br)cc2)nc2ccccc12	KCNQ2 inh -6.3
COC(=O)[C@H](C)NC(=O)NC1CCCc2ccccc21 (stereo partly specified)	KCNQ2 inh -6.5
COCCN(C(=O)COC(=O)/C=C/c1ccc(OC)c(OC)c1)c1c(N)n(Cc2ccccc2)c(=O)[nH]c1=O	none
CC(C)S(=O)(=O)C1=NSC2=NC(=O)/C(=C\c3ccc(-c4ccccc4)o3)C(=N)N21	KCNQ2 inh -5.9
CCn1nc(C)c(C(=O)Nc2cc(Oc3cc(C)cc(C)c3)cc([N+](=O)[O-])c2)c1C	KCNQ2 inh -5.6
Cc1cc(C)nc(SCC(=O)Nc2nc(-c3ccccc3)c(-c3ccccc3)o2)n1	none
COc1ccccc1C(=O)NCCC(=O)NC(C)c1ccc(-n2ccnc2)cc1 (stereo unspecified)	none
Cc1ccc(Cl)cc1N1CCN(C(=O)c2cn(C)c(=O)c3c2c2ccccc2n3C)CC1	KCNQ2 inh -7.5
O=C(C(Cc1ccccc1)n1cccc1)N1CCN(c2ccccc2)CC1 (stereo unspecified)	none (no result: KCNQ2 pot)
Cc1cc2oc(=O)cc(CN3CCc4ccccc43)c2cc1Cl	KCNQ2 inh -6.4
Cc1ccc(C(=O)CCS(=O)(=O)c2ccc(Br)cc2)cc1	none (no result: KCNQ2 pot)
O=C(c1cccc(Cl)c1)N1CCC(=O)N(C(COCc2cccc(Cl)c2)Cc2ccccc2)CC1 (stereo unspecified)	none (no result: KCNQ2 pot)
Cc1ccc2c(CN3CCCc4ccccc43)cc(=O)oc2c1C	none (no result: KCNQ2 pot)
COc1ccc(/C=C2\CCCC3C2=NN(C(=O)CSc2ncn[nH]2)C3c2ccc(OC)cc2)cc1 (stereo unspecified)	none (no result: KCNQ2 pot)
O=[N+]([O-])c1cccnc1S(=O)(=O)c1ccccc1	none (no result: KCNQ2 pot)
O=S(=O)(NCCCN1CCOCC1)c1ccc(Cl)cc1	KCNQ2 pot 8
Cc1ccc(NC(=O)[C@H](Cc2c[nH]c3ccccc23)NC(=O)[C@@H]2Cc3ccccc3CN2)c(C)c1	KCNQ2 inh -6.7
CC(C)C(=O)NC(=S)N(Cc1ccccc1)Cc1ccccc1	none (no result: KCNQ2 pot)
O=C(Nc1ccc2ccccc2c1)C(c1ccccc1)C1CCCC1 (stereo unspecified)	KCNQ2 inh -5.7
OCCCn1c(C2CCCN2c2nc(-c3ccc(F)cc3)cs2)nc2cc(Cl)c(Cl)cc21 (stereo unspecified)	none
COc1ccc(S(=O)(=O)NCCc2nnc3ccc(SCC(=O)Nc4nc(C)cs4)nn23)cc1	none
Cc1ccc(C)c(C2NC(=O)c3ccccc3N2)c1 (stereo unspecified)	KCNQ2 inh -5.57
Cc1cc(C)c(NS(=O)(=O)c2ccc(NC(=O)/C=C/C(=O)O)cc2)c(C)c1	none
O=C(Nc1ccncc1Cl)c1ccncc1	none
Cc1cccc(OCC(=O)Nc2ccccc2N2CCCC2)c1C	none (no result: KCNQ2 pot)
CS(=O)(=O)N1CCC(C(=O)N2CCN(C(c3ccccc3)c3ccccc3)CC2)CC1	none
O=C(C1=C[C@H](C2CC2)C[C@H](OCc2ccc(CO)cc2)O1)N1CCOCC1	none (no result: KCNQ2 pot)
O=C(COC(=O)C1(c2ccc(F)cc2)CCCC1)NCc1ccc2c(c1)OCO2	none (no result: KCNQ2 pot)
CCC1=NN(C(=O)c2ccccc2Br)C(O)(c2ccc(Br)cc2)C1 (stereo unspecified)	KCNQ2 pot 13.7
CCOc1ccccc1NC(=O)CCc1nnc2ccc(N3CCC4(CC3)OCCO4)nn12	none
CC(NC(=O)c1ccccc1F)c1nnc(SCC(=O)NC2=NCCS2)n1C (stereo unspecified)	none
CCc1cccc(C)c1NC(=O)c1cccc(N(C)C)c1	KCNQ2 inh -6.89
CN(C)c1cccc(C(=O)OCC(=O)Nc2nccs2)c1	none
